# Measurements taken from PubChem BioAssay (NCATS).
# Inconclusive results are not listed. Where a call stands in place of a potency, no number is given. Calls of active or inactive are those of the source. Unless noted, calls come from the whole dose curve.
# What was measured:
# [1] = qHTS assay for small molecule agonists of retinoid X receptor alpha signaling (AID 588544); conditions: HEK293T RXRa-UAS-bla, beta-lactamase reporter, 18 h; 530 nm emission
# [2] = target: Retinoic acid receptor RXR-alpha (Homo sapiens) (UniProt P19793); assay: as above; conditions: HEK293T RXRa-UAS-bla, beta-lactamase reporter, 18 h; series mostly up to 76.7 µM
# Retinoic acid receptor RXR-alpha (Homo sapiens), sequence (P19793 whole entry, looked up): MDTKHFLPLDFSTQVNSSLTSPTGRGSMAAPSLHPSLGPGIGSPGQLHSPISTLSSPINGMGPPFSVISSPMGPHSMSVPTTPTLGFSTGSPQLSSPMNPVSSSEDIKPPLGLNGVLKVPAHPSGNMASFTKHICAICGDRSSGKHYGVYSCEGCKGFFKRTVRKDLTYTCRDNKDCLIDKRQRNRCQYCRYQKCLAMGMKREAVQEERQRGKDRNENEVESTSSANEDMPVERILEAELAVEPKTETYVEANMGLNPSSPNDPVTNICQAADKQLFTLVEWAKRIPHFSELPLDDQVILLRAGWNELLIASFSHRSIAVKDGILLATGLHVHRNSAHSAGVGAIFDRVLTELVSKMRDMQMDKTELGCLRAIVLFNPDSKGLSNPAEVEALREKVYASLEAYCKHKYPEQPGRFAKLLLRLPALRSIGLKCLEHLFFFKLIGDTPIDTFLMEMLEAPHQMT
# [3] = target: Thyroid hormone receptor beta (Homo sapiens) (UniProt P10828); assay: qHTS assay for small molecule agonists of thyroid hormone receptor beta signaling (AID 588545); conditions: TR-UAS-bla GripTite HEK 293, beta-lactamase ratio, agonist mode, 18 h, percent of T3 response, DMSO as zero; series mostly up to 76.7 µM
# Thyroid hormone receptor beta (Homo sapiens), sequence (P10828 whole entry, looked up): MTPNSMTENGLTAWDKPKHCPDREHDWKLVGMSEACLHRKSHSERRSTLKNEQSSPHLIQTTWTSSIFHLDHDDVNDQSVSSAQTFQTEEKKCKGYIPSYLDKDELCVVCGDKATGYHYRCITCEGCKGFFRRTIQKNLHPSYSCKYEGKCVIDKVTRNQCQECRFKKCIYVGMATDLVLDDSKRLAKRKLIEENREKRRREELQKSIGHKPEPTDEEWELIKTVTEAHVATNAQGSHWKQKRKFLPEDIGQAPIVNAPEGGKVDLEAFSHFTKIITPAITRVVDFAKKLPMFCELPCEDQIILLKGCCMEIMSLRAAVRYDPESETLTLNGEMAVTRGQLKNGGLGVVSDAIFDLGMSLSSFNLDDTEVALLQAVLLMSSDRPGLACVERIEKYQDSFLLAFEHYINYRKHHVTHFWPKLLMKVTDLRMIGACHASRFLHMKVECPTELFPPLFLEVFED
# In short: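 Cells (2500/well) were seeded, incubated 4 hrs at 37 C, dosed with a compound series, incubated 18 hrs, loaded with CCF4 dye for 2 hrs at RT, then read for fluorescence. Data were scaled between DMSO (0%) and 10 nM T3 (100%).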
# [4] = qHTS assay for small molecule antagonists of retinoid X receptor alpha signaling (AID 588546; active = well fitted inhibition curve with a large enough effect in the signal ratio, with a control signal flat, not every such curve was filed as active; the % refers to the signal ratio;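 note: cells stimulated with 9-cis-retinoic acid as agonist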); conditions: HEK293T RXRa-UAS-bla, beta-lactamase ratio, antagonist mode; measured here: W530 green channel, cytotoxicity proxy
# In short: (§1)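 Beta-lactamase reporter inhibition, read as CCF4 fluorescence ratio (ex 405, em 460/530 nm) after 2 h at RT. HEK293T UAS-bla cells, 2500/well, were stimulated with 9-cis-RA at 500 or 100 nM final alongside test compound for 18 h at 37 C.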
# [5] = target: Retinoic acid receptor RXR-alpha (Homo sapiens) (UniProt P19793); assay: as above; conditions: HEK293T RXRa-UAS-bla, beta-lactamase ratio, antagonist mode
# In short: as §1
# [6] = target: Thyroid hormone receptor beta (Homo sapiens) (UniProt P10828); assay: qHTS assay for small molecule antagonists of thyroid hormone receptor beta signaling (AID 588547; active = well fitted inhibition curve with a large enough effect in the signal ratio, with a control signal flat, not every such curve was filed as active; the % refers to the signal ratio;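 note: cells stimulated with 0.4 nM T3 agonist during compound exposure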); conditions: TR-UAS-bla HEK293, beta-lactamase ratio, antagonist mode, 18 h
# In short: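 Inhibition of T3-driven (0.4nM final) beta-lactamase reporter activity was measured over 0.59 nM to 92 uM compound after 18 h at 37 C. The cells were GripTite HEK293 TR-UAS-bla in charcoal/dextran-stripped serum, with CCF4 ratio read-out and IC50 from Hill fits.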
# [7] = target: Voltage-gated inwardly rectifying potassium channel KCNH2 (Homo sapiens) (UniProt Q12809); assay: qHTS Assay for Small Molecule Inhibitors of the Human hERG Channel Activity (AID 588834; active = well fitted curve in the direction sought with a large enough effect; an effect the other way counts as inactive or inconclusive;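 note: top concentration of the series differs between compounds; lower thallium flux fluorescence means stronger hERG block; nearly all actives have a fitted effect of over 50% in size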); conditions: U2OS BacMam hERG, FluxOR thallium flux fluorescence; series mostly up to 92.2 µM
# Voltage-gated inwardly rectifying potassium channel KCNH2 (Homo sapiens), sequence (Q12809 whole entry, looked up): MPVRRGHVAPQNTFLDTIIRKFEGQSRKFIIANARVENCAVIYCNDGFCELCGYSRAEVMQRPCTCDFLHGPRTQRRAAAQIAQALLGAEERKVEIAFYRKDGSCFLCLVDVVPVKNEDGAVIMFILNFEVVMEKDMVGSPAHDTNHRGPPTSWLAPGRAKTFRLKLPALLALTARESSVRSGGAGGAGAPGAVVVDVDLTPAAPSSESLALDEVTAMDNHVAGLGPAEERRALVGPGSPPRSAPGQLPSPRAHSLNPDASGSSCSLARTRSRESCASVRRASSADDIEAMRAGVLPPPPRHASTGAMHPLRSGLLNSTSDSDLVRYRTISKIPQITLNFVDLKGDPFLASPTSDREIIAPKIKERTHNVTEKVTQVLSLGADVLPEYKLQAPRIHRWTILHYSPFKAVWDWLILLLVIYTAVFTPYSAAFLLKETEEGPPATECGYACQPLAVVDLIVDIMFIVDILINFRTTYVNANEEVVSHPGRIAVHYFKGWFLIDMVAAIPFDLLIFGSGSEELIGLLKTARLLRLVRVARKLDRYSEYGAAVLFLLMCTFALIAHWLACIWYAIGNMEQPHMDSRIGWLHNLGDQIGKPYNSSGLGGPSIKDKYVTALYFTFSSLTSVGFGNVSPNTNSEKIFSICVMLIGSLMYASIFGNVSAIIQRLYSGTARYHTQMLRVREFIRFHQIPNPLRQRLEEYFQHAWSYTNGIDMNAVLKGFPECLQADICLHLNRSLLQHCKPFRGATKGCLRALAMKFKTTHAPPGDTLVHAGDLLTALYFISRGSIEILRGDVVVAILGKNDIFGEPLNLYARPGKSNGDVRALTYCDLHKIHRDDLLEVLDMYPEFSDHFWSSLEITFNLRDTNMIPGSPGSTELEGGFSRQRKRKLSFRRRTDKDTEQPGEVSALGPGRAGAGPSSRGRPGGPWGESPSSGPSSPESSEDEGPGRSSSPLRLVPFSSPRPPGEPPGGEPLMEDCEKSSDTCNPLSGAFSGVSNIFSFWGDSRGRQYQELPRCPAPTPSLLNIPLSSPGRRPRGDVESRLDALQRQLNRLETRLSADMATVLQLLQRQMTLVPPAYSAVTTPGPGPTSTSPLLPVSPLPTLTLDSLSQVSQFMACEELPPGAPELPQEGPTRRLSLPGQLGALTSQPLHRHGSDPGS
# In short: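 Homogeneous FluxOR thallium flux assay using hERG-expressing U2OS cells (BacMam). Compound treatment about 10 minutes preceded stimulation; reduced fluorescence taken as channel block.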
# [8] = qHTS assay for small molecule agonists of the antioxidant response element (ARE) signaling pathway (AID 651741; active = well fitted activation curve with a large enough effect in the signal ratio; the % refers to the signal ratio; note: potency is the fitted concentration of half-maximal effect); conditions: HepG2 ARE-bla reporter, beta-lactamase FRET ratio, 16 h; series mostly up to 96 µM
# In short: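 Beta-lactamase reporter under ARE control in HepG2 cells, 2,000 per well, was induced by 16 h compound treatment at 37 C. Read-out was fluorescence from LiveBLAzer B/G FRET substrate after 2 h at room temperature.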
# [9] = qHTS assay for small molecule activators of the p53 signaling pathway (AID 651743; active = well fitted activation curve with a large enough effect in the signal ratio, not every such curve was filed as active; the % refers to the signal ratio); conditions: HCT-116 p53RE-bla, beta-lactamase FRET ratio, 16 h; stronger effect = higher value
# In short: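 After 16 hours compound treatment at 37 C, HCT-116 cells stably expressing p53RE-driven beta-lactamase were loaded with LiveBLAzer B/G FRET substrate for 2 hours at room temperature. Fluorescence intensity served as the p53 activation read-out.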
# [10] = qHTS assay for small molecule activators of the nuclear factor-kappa B (NF-kB) signaling pathway (AID 651749; active = well fitted activation curve with a large enough effect in the signal ratio; the % refers to the signal ratio); conditions: NF-kB-bla ME-180 cells, beta-lactamase FRET ratio, 16 h; stronger effect = higher value
# In short: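 Activation measured after 16 hr compound treatment at 37C, 5% CO2, of 2,000 ME-180 cells/well stably expressing an NF-kB response element–driven beta-lactamase reporter, via FRET-disruption fluorescence.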
# [11] = qHTS assay for small molecule disruptors of the mitochondrial membrane potential - 1 hr assay (AID 651754); conditions: series mostly up to 92.2 µM; note: nearly all actives have a fitted effect of over 35% in size
# In short: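 Loss of mitochondrial potential shifts the cationic dye from red mitochondrial aggregates to green cytoplasmic monomers. Cells (HepG2) are treated with compound for 1 hr before a 30 min dye incubation at 37C.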
# [12] = qHTS assay for small molecule disruptors of the mitochondrial membrane potential - 5 hr assay (AID 651755); conditions: JC-1-type ratio dye; series mostly up to 92.2 µM; note: nearly all actives have a fitted effect of over 40% in size
# In short: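 Membrane-potential dye readout: red aggregate (540 ex/590 em) versus green monomer (490 ex/535 em) fluorescence after 30 min dye loading, following 5 hr compound exposure at 37C of overnight-plated HepG2 cells.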
# [13] = target: Tumor necrosis factor (Homo sapiens) (UniProt P01375); assay: qHTS assay to identify small molecules that stimulate Tumor Necrosis Factor-alpha (TNF-alpha) secretion (AID 651757; active = well fitted curve in the direction sought with a large enough effect in the signal ratio; the % refers to the signal ratio); conditions: Human cells, HTRF 665/615 ratio; series mostly up to 92.2 µM
# Tumor necrosis factor (Homo sapiens), sequence (P01375 whole entry, looked up): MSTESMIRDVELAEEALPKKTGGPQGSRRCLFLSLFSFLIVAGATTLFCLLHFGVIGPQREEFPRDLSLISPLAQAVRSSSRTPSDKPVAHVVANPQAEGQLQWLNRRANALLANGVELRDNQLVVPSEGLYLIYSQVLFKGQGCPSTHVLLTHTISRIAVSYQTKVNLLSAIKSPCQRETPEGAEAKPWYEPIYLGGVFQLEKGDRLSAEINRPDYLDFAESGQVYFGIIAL
# In short: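 Human monocytic THP-1 cells are plated, treated with compound and held at 37 C for 17 hrs. Labeled anti-TNF-alpha antibody mixture is then added; after 3 hr at room temperature, TR-FRET signal reports secreted TNF-alpha.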
# [14] = target: Peroxisome proliferator-activated receptor alpha (Homo sapiens) (UniProt Q07869); assay: qHTS assay for small molecule agonists of the peroxisome proliferator-activated receptor alpha (PPARalpha) signaling pathway (AID 651778; active = well fitted curve in the direction sought with a large enough effect; an effect the other way counts as inactive or inconclusive); conditions: PathHunter PPARalpha complementation, chemiluminescence, 6 h; stronger effect = higher value
# Peroxisome proliferator-activated receptor alpha (Homo sapiens), sequence (Q07869 whole entry, looked up): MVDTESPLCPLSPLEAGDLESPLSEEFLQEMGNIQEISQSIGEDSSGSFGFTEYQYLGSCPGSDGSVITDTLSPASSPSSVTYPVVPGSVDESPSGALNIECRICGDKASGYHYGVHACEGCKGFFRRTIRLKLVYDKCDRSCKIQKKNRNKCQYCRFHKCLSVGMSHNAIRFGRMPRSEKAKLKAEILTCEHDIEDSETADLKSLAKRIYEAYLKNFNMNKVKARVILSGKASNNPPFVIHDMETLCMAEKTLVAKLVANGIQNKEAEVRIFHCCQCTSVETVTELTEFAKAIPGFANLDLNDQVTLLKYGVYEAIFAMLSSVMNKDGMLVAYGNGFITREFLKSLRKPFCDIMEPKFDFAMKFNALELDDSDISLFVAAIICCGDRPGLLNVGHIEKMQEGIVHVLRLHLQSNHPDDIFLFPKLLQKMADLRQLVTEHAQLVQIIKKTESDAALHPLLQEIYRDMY
# In short: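 Chemiluminescence from complemented enzyme reported PPARalpha activation in cells after 6 hr of compound treatment at 37 C. The detection reagent was incubated for 60 min at room temperature, and compounds were scored as agonists.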
# [15] = target: Nuclear receptor ROR-gamma (Homo sapiens) (UniProt P51449); assay: qHTS assay for small molecule antagonists of the retinoid-related orphan receptor gamma (ROR-gamma) signaling pathway (AID 651802; active = well fitted curve in the direction sought with a large enough effect; an effect the other way counts as inactive or inconclusive;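 note: CHO cells with doxycycline-induced ROR-gamma expression; nearly all actives have a fitted effect of over 60% in size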); conditions: ROR-gamma antagonist cell reporter assay; series mostly up to 92.2 µM
# Nuclear receptor ROR-gamma (Homo sapiens), sequence (P51449 whole entry, looked up): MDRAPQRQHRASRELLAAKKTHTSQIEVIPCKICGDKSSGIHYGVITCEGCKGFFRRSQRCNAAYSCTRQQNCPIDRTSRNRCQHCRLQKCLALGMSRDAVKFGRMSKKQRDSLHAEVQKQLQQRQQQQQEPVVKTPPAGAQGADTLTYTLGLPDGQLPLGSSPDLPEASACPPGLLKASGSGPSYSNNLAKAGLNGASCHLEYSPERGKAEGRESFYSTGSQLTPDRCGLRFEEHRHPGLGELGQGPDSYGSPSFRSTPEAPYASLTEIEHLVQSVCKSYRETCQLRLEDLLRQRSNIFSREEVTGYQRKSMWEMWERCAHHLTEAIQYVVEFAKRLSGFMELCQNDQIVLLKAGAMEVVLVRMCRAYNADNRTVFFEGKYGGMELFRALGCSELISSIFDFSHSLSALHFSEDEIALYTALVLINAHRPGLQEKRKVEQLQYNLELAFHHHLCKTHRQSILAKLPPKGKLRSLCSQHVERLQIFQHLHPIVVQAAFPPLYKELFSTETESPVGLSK
# In short: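 Steps: cells dispensed; compound or DMSO transferred by pin tool; doxycycline added to induce the ROR response element-driven luciferase; plates held 16hr at 37C; ONE-Glo added and luminescence measured.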
# [16] = qHTS assay for small molecule agonists of the antioxidant response element (ARE) signaling pathway measured by Nrf2-dependant transcriptional activity (AID 720636; active = well fitted curve in the direction sought with a large enough effect in the repeat runs; an effect the other way counts as inactive or inconclusive); conditions: ARE-luc HepG2, Nrf2 luciferase reporter, 16 h; series mostly up to 92.4 µM
# In short: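 Quantitative HTS format in HepG2 cells stably expressing an ARE-luciferase reporter; 16 hr compound treatment at 37 C, luciferase signal detected with ONE-Glo.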
# [17] = qHTS assay for small molecule antagonists of the retinoid-related orphan receptor gamma (ROR-gamma) signaling pathway - cell viability counter screen (AID 720652; active = well fitted curve in the direction sought with a large enough effect in the repeat runs; an effect the other way counts as inactive or inconclusive;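 note: CHO reporter cells with doxycycline-induced ROR-gamma expression; compound exposure lasted 16 hr before ATP read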); conditions: RORgamma reporter cell line viability counter screen; series mostly up to 92.2 µM
# In short: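 Steps: seed CHO cells bearing TET-inducible ROR and ROR response element-luciferase; rest 5 hr at 37 C; add compound, then doxycycline; incubate 16 hr; add CellTiter-Glo and read luminescence as ATP-based viability.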
# [18] = qHTS assay for small molecule agonists of the antioxidant response element (ARE) signaling pathway measured by Nrf2-dependant transcriptional activity - cell viability counter screen (AID 720653; active = well fitted curve in the direction sought with a large enough effect in the repeat runs; an effect the other way counts as inactive or inconclusive); conditions: ARE-bla HepG2 viability, CellTiter-Glo ATP luminescence, 16 h; stronger effect = lower value
# In short: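 Cytotoxicity counter screen: intracellular ATP quantified by CellTiter-Glo luminescence in the same ARE-bla HepG2 plates, after 16 h compound exposure and a 2 h beta-lactamase substrate step.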
# [19] = qHTS assay to identify small molecules that stimulate interleukin-8 (IL-8) secretion (AID 651758; active = well fitted activation curve with a large enough effect in the signal ratio; the % refers to the signal ratio); conditions: HTRF ratio (665/615); series mostly up to 92.2 µM
# In short: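 Secreted IL-8 measured homogeneously by TR-FRET (two labelled anti-IL-8 antibodies, 1-3 h at room temperature) after a 16 h, 37 C compound treatment of THP-1 cells at 2000 cells/well.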
# [20] = qHTS assay for environmental chemicals that activate the Aryl hydrocarbon Receptor (AhR) signaling pathway (AID 651777; active = well fitted curve in the direction sought with a large enough effect; an effect the other way counts as inactive or inconclusive; note: nearly all actives have a fitted effect of over 15% in size); conditions: 1A2-DRE human hepatoma cells, luciferase, 24 h; activation: stronger effect = higher value
# In short: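 Quantitative HTS in stably transfected human liver-derived cells whose luciferase gene sits downstream of the CYP1A2 promoter and dioxin response element. After 24 hr exposure at 37 C, One-Glo luminescence was measured.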
SMILES,max response [1] [%],outcome [2],outcome [3],max response [4] [%],max response [5],activity change % (negative = inhibition) [6],Potency [7],Potency [8],activation [9],activation [10],Potency [11],Potency [12],Potency [13],max response [14],Potency [15],outcome [16],Potency [17],max response [18],Potency [19],activation [20]
N#CCc1ccccc1[N+](=O)[O-],-1.87,inactive,inactive,20.6,-6.12% (inactive),-13.4% (inactive),inactive,42.2 µM (active),-2.66% (inactive),-0.713% (inactive),inactive,inactive,inactive,-3.4% (inactive),inactive,inactive,inactive,3.79% (inactive),,
N#Cc1ccccc1,-9.04,inactive,inactive,0.37,1.5% (inactive),1.08% (inactive),inactive,inactive,-1.56% (inactive),0.786% (inactive),inactive,inactive,inactive,-0.81% (inactive),inactive,inactive,inactive,0.163% (inactive),,
Cc1ccc(S(=O)(=O)NC2CCCCC2)cc1,-12.2,inactive,inactive,-7.45,11.2% (inactive),-0.348% (inactive),inactive,inactive,-2.24% (inactive),-0.807% (inactive),inactive,inactive,inactive,-1.4% (inactive),,inactive,,,inactive,-0.456% (inactive)
CCOCCOCC,-9.35,inactive,inactive,-9.02,1.41% (inactive),12.3% (inactive),inactive,inactive,0.0371% (inactive),-0.436% (inactive),inactive,inactive,inactive,-2.27% (inactive),inactive,inactive,inactive,5.13% (inactive),,1.1% (inactive)
CCCCCO,-7.88,inactive,inactive,-5.62,1.09% (inactive),2.41% (inactive),inactive,inactive,0.0408% (inactive),-0.261% (inactive),inactive,inactive,inactive,-2.11% (inactive),inactive,inactive,inactive,3.66% (inactive),,
CC(=O)CCc1ccccc1,-7.54,inactive,inactive,-0.836,0.594% (inactive),12% (inactive),inactive,inactive,-1.61% (inactive),0.0566% (inactive),inactive,inactive,inactive,0.48% (inactive),inactive,inactive,inactive,0.255% (inactive),,
